Sampled rows, rich in hits. Any-hit rate of the full collection: about 1.2%.
Anesthetic bind – binds horse apoferritin like a general anesthetic; P02791; apoferritin/1-aminoanthracene competitive binding, fluorescence; Potency, µM (titrated, usually from 77.5 µM), inactives show at the top dose activity change, negative = displacement, usual class: inhibitors; 350,000 compounds, 0.074% hits; AID 485281; further: potency means the concentration at half of the fitted maximal effect; on the % scale 0 is the no-effect control and ±100 the full control effect; nearly all actives have a fitted effect of over 20% in size
Target sequence (P02791 2-175 limits assumed): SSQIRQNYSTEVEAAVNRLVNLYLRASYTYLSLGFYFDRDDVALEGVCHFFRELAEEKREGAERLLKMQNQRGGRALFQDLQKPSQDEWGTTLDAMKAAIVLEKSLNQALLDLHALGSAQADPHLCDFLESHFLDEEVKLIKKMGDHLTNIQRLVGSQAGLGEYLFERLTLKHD
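10 uM apoferritin + 50% sat. 1-AMA, PBS; cpd 10 min RT; Ex380/Em535 endpoint; normalized to free probe vs complex; 4-param Hill fit; propofol titration as pos. ctrl.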
KCNH2 3.1 block – KCNH2 3.1 (human) potassium channel inhibition | U2OS KCNH2 3.1, thallium flux FluxOr; hits give low values | activity change, % (tested at about 1.8 µM) | 340,000 compounds, 0.95% hits;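 active means maximum activity change below -70%; inconclusive means maximum activity change from -70% to -50%; inactive means maximum activity change above -50%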;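 further: thallium influx rate constant from kinetic fluorescence after stimulation buffer; on the % scale 0 is the no-effect control and ±100 the full control effect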
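Thallium flux read-out: FluxOr dye with Red40 quencher in HBSS/HEPES, 45 min at RT. Rate constants from kinetic reads were normalized to positive and negative DMSO controls. Cells: U2OS virally expressing the 3.1 isoform.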
mIDH1 inhibitor – human IDH1 R132H inhibition; O75874; Potency, µM (highest dose often 76.6 µM), inactives show at the highest dose activity change, negative = inhibition, usual class: inhibitors; 390,000 compounds, 0.093% hits; IDH1-R132H enzyme, NADPH consumption, diaphorase/resazurin fluorescence; AID 602179; further: potency means the concentration at half of the fitted maximal effect; on the % scale 0 is the no-effect control and ±100 the full control effect; nearly all actives have a fitted effect of over 65% in size
Target sequence (O75874 whole entry R132H, stated change not applied): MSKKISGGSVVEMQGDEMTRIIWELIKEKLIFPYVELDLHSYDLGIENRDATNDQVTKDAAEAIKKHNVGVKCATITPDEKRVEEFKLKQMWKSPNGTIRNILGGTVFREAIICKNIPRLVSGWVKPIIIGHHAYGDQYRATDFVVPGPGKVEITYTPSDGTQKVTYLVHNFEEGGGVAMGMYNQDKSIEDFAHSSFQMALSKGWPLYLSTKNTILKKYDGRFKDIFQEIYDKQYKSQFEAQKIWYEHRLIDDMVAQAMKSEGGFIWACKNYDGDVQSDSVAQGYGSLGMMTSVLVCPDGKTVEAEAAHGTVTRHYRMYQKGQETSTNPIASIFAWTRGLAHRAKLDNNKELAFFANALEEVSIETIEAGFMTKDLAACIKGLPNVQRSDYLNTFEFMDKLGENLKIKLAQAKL
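IDH1-R132H (0.5 ug/mL) preincubated 30 min with compound, then NADPH (0.016 mM) and alpha-KG (2 mM) added; 80 min at RT, pH 7.5. Remaining NADPH coupled via diaphorase/resazurin to fluorescence (540/590 nm); concentration-response curves normalized to no-enzyme control.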
S-ASM inh – blocks human secretory acid sphingomyelinase; 340,000 compounds, 0.006% hits; AID 504937; placental ASM, HMU-PC fluorogenic substrate, 60 min; Potency, µM (highest dose often 57.5 µM), for inactives: at the top dose activity change, negative = inhibition, hits mostly inhibitors; P17405; further: potency means the concentration at half of the fitted maximal effect
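Human placenta-derived ASM preincubated with compound 10 min at room temperature, then reacted with 9 uM (final) fluorogenic HMU-PC substrate for 60 min at 37 C. Stop solution raises pH to 10; fluorescence read at Ex 386/Em 447 nm.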
hERG WT inh – blocks the wildtype human KCNH2 potassium channel; Q12809; U2OS, BacMam KCNH2, thallium flux FluxOr; hits give low values; activity change, % at 1.84 µM; 340,000 compounds, 0.37% hits; AID 720551;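 active means maximum activity change below -70%; inconclusive means maximum activity change between -70% and -50%; inactive means maximum activity change above -50%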; further: on the % scale 0 is the no-effect control and ±100 the full control effect
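U2OS cells were transduced with wild-type KCNH2 virus (2.03 x 10^8 / mL) for 4 h at room temperature, then cultured overnight at 37 C. Thallium flux was read with FluxOr dye. Rate constants were normalized to DMSO controls.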
Numbers without * were called inactive; [ ] = another dose, or the depositor's remark. Unless noted, the call rests on the fitted dose curve; in most records, active means well fitted inhibition curve with a large enough effect; inconclusive means small, poorly fitted or top-dose-only effect; inactive means no such curve, though single readings can be large or run the other way.

How did O=C1NC2(CCCCCC2)C(=O)N1Cc1ccc(Cl)cc1Cl do in these assays?
Anesthetic bind: -3%; KCNH2 3.1 block: -19; mIDH1 inhibitor: 9%; S-ASM inh: -6%; hERG WT inh: -13

What do the screens show for `NC(=O)c1ccccc1NC(=O)CN1CCCCCC1`?
Anesthetic bind: -3%; KCNH2 3.1 block: 8; mIDH1 inhibitor: -6%; S-ASM inh: 3%; hERG WT inh: 0

How did CCCCCCNc1nc(NCc2ccco2)nc(OCC)n1 do in these assays?
Anesthetic bind: -10%; KCNH2 3.1 block: -73*; mIDH1 inhibitor: 4%; S-ASM inh: -4%; hERG WT inh: -24

What do the screens show for `O=C1NC2(CCCCCC2)C(=O)N1Cc1ccc(F)cc1Cl`?
Anesthetic bind: 2%; KCNH2 3.1 block: -127*; mIDH1 inhibitor: 7%; S-ASM inh: -1%; hERG WT inh: -3

How did O=c1c2c3c(sc2ncn1Cc1ccc(F)cc1)CCC3 do in these assays?
Anesthetic bind: 25µM*; KCNH2 3.1 block: 4; mIDH1 inhibitor: 2%; S-ASM inh: -1%; hERG WT inh: -1

Results for CC(C)(C)c1ccc(NC(=S)NCc2cccnc2)cc1 ?
Anesthetic bind: -5%; KCNH2 3.1 block: 12; mIDH1 inhibitor: -3%; S-ASM inh: 0%; hERG WT inh: 16

What do the screens show for `COc1ccc2cc(Br)ccc2c1CC(=O)NC1CC(C)(C)NC(C)(C)C1`?
Anesthetic bind: -16%; KCNH2 3.1 block: -3; mIDH1 inhibitor: 6%; S-ASM inh: 1%; hERG WT inh: -123*

What do the screens show for `COc1ccc(N2CCN(c3cc(C)c4ccc(C)cc4n3)CC2)cc1`?
Anesthetic bind: -5%; KCNH2 3.1 block: -102*; mIDH1 inhibitor: 0%; S-ASM inh: 4%; hERG WT inh: -74*

What do the screens show for `Cc1ccc(CNC(=O)c2oc3ccc(S(=O)(=O)N4CCCC(C)C4)cc3c2C)cc1` (centres undefined)?
Anesthetic bind: -2%; mIDH1 inhibitor: -14%

Results for COc1ccc(CNC(=O)CN2C(=O)CCCc3ccccc32)cc1 ?
Anesthetic bind: 0%; mIDH1 inhibitor: -19%

What do the screens show for `COc1ccc(C(=O)Nc2ccc(-c3ccc(C)o3)cc2)cc1S(=O)(=O)N1CCOCC1`?
Anesthetic bind: 5%; KCNH2 3.1 block: -71*; mIDH1 inhibitor: 7%; S-ASM inh: -7%; hERG WT inh: 16

What do the screens show for `CCOc1ccc(C(=O)N2CCN(c3cccc(C)c3C)CC2)cc1`?
Anesthetic bind: inconclusive; KCNH2 3.1 block: -74*; mIDH1 inhibitor: 2%; S-ASM inh: -3%; hERG WT inh: 10

What do the screens show for `COc1ccccc1CNCC(=O)NCc1ccc(C)cc1`?
Anesthetic bind: -10%; KCNH2 3.1 block: -71*; mIDH1 inhibitor: -2%; S-ASM inh: 0%; hERG WT inh: -2

How did Cc1nc(NCc2ccccc2)c2nc(-c3ccccc3)n(CC(C)(C)CN(C)C)c2n1 do in these assays?
Anesthetic bind: -13%

What do the screens show for `Cc1ccc(SC[C@H](C)CN2CC[C@H](C)CCC2=O)cc1`?
Anesthetic bind: -23%; KCNH2 3.1 block: -6; mIDH1 inhibitor: 7%; S-ASM inh: 0%; hERG WT inh: -15

Results for COC(=O)c1nnn(-c2ccc(F)c(Cl)c2)c1C(=O)OC ?
Anesthetic bind: -13%; KCNH2 3.1 block: -70*; mIDH1 inhibitor: 7%; S-ASM inh: -2%; hERG WT inh: 5

Results for Cc1ccc(OCC(=O)NCC2(N(C)C)CCCCC2)cc1C ?
Anesthetic bind: 13%; mIDH1 inhibitor: 21%

What do the screens show for `Cc1cccc(NC(=O)c2ccco2)c1C`?
Anesthetic bind: -9%; KCNH2 3.1 block: 12; mIDH1 inhibitor: 7%; S-ASM inh: 6%; hERG WT inh: 5

What do the screens show for `Cc1c(C(=O)N2CCCCCC2)c(S(=O)(=O)Nc2cccc(C#N)c2)c(C)n1C`?
Anesthetic bind: -4%; mIDH1 inhibitor: -11%

What do the screens show for `Cc1cccc(OCC(=O)NCC(C)(C)N2CCOCC2)c1`?
KCNH2 3.1 block: -153*; mIDH1 inhibitor: 0%; S-ASM inh: 6%; hERG WT inh: 14

How did O=C(Nc1cnccn1)c1ccc(Cl)cc1 do in these assays?
Anesthetic bind: -2%; KCNH2 3.1 block: -7; mIDH1 inhibitor: 7%; S-ASM inh: 16%; hERG WT inh: 0

What do the screens show for `COc1ccccc1NC(=O)CSc1nc2c(oc3ccccc32)c(=O)n1-c1ccc(C)cc1`?
Anesthetic bind: -5%; mIDH1 inhibitor: -22%

What do the screens show for `CCc1ccc(-c2cc(-c3n[nH]c(=S)n3CC)c3ccccc3n2)cc1`?
Anesthetic bind: -16%

Results for CC(C)c1nccn1S(=O)(=O)c1cc(Cl)ccc1Cl ?
Anesthetic bind: 2%; KCNH2 3.1 block: -2; mIDH1 inhibitor: 6%; S-ASM inh: -1%; hERG WT inh: -5

How did CCSC1=N/C(=C\c2ccc3c(c2)OCO3)C(=O)S1 do in these assays?
Anesthetic bind: 0%; KCNH2 3.1 block: -5; mIDH1 inhibitor: 3%; S-ASM inh: -1%; hERG WT inh: 4

What do the screens show for `O=C(O)c1cccc(COc2ccc3c(c2)CCC3)c1`?
Anesthetic bind: -4%; KCNH2 3.1 block: -112*; mIDH1 inhibitor: -8%; S-ASM inh: 3%; hERG WT inh: 6

How did N#C/C(=C/c1ccc(N2CCCCC2)o1)C(=O)Nc1ccc2ccccc2c1 do in these assays?
Anesthetic bind: -14%; KCNH2 3.1 block: -72*; mIDH1 inhibitor: -1%; S-ASM inh: -20%; hERG WT inh: -45

What do the screens show for `Cc1ccccc1-c1noc(-c2ccc(N3CCCC3)c([N+](=O)[O-])c2)n1`?
Anesthetic bind: -5%; mIDH1 inhibitor: 4%

What do the screens show for `CC(C)(C)c1ccc(/C=C/C(=O)Nc2nncs2)cc1`?
Anesthetic bind: 2%; KCNH2 3.1 block: -83*; mIDH1 inhibitor: -1%; S-ASM inh: 9%; hERG WT inh: 14
